Source: PubChem (National Center for Advancing Translational Sciences (NCATS))
A selection: hits, their analogues and other compounds. The true share with any hit is near 8.1%.
ELG1 repair inh: ELG1-dependent DNA repair inhibition | HEK293T ELG1-luciferase reporter, luminescence, 16 h; DNA damage induced by 5-fluorouridine | actives 2.3% (n = 330,000) | AID 504467 | Potency, µM (highest dose often 46.1 µM), for inactives: at the top dose activity change, negative = inhibition, most hits filed as inhibitors; also: % is scaled to controls: 0 for no effect and ±100 for the full control effect; nearly all actives have a fitted effect of over 55% in size
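Overnight (16 hr) co-exposure of 2,000 cells/well to 5-fluorouridine and compound at 37 °C preceded detection. Luciferase was quantified via ONE-Glo luminescence; loss of signal denotes inhibition.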
SW480 rerep: induces DNA re-replication in SW480 colon adenocarcinoma cells; SW480 DNA re-replication, Hoechst DNA content imaging, 48 h; Potency, µM (top dose mostly 46.1 µM), for the others: top-dose re-replication activation, usual class: activators; actives 1.8% (n = 340,000); AID 624297; also: % of control where 0% means no effect; nearly all actives have a fitted effect of over 55% in size
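Quantitative HTS format with DMSO vehicle controls; 48 hr drug incubation at 37 C, then 40 min Hoechst staining and scanning imager measurement at 405 nm excitation.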
MCF10A rerep: DNA re-replication induction in MCF 10a cells; MCF 10A DNA re-replication, Hoechst nuclear intensity, 48 h; Potency, µM (doses to about 46.1 µM), inactives show at the highest dose activity, positive = re-replication, actives largely listed as activators; AID 624296; actives 2.9% (n = 350,000); also: % of control where 0% means no effect; nearly all actives have a fitted effect of over 50% in size
KB-3-1 tox: KB-3-1 parental cell cytotoxicity; actives 1.4% (n = 400,000); Potency, µM (series often up to 46.1 µM), usual class: cytotoxic; KB-3-1 viability, CellTiter-Glo ATP luminescence, 72 h; also: % is scaled to controls: 0 for no effect and ±100 for the full control effect; nearly all actives have a fitted effect of over 60% in size
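KB-3-1 parental drug-naive adenocarcinoma cells in DMEM/10% FBS, incubated 72 h at 37 C with pin-transferred compounds across a concentration series. Viability by CellTiter-Glo luminescence; concentration-response curves fitted after normalization.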
KB-V1 cytotox: kills drug-selected multidrug resistant KB-V1 cells. KB-V1 MDR cells viability, CellTiter-Glo, 72 h. Potency, µM (series often up to 46.1 µM), hits mostly cytotoxic. actives 3.4% (n = 400,000). AID 1347076; also: % is scaled to controls: 0 for no effect and ±100 for the full control effect; nearly all actives have a fitted effect of over 60% in size
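Cytotoxicity toward P-gp-expressing KB-V1 cells was determined as loss of CellTiter-Glo luminescence after 72 h at 37 degrees C. Compounds were tested in quantitative HTS format across a concentration range, with curves fitted to normalized data.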
Numbers without * were called inactive. Calls follow the shape of the dose curve; as a rule, active = well fitted curve in the direction sought with a large enough effect; inconclusive = small, poorly fitted or top-dose-only effect, or another doubt; inactive = no such curve, though single readings can be large; an effect the other way counts as inactive or inconclusive. Potency is read from the fitted curve at half-maximal effect.

Results for COc1cccc(NC(=O)CN(C)C(=O)c2cc(-c3ccco3)nc3ccccc23)c1 ?
ELG1 repair inh: inconclusive; SW480 rerep: -466%; MCF10A rerep: 19%; KB-3-1 tox: inactive; KB-V1 cytotox: inactive

Results for Cc1[nH]n(-c2ccc([N+](=O)[O-])cc2)c(=O)c1C=NCCN1CCN(C(=O)c2cccc(F)c2)CC1 ?
ELG1 repair inh: 2%; SW480 rerep: -2%; MCF10A rerep: 21%; KB-3-1 tox: inactive; KB-V1 cytotox: 16µM*

Results for COc1cc(NC(=O)c2sc(C)nc2C)c(OC)cc1NC(=O)c1ccccc1 ?
ELG1 repair inh: 15µM*; SW480 rerep: -23%; MCF10A rerep: 18%; KB-3-1 tox: inactive; KB-V1 cytotox: inactive

Results for CCC[C@H](CN[C@@H](CNC)[C@H](C)CC)NCCc1cc(C(F)(F)F)cc(C(F)(F)F)c1 ?
ELG1 repair inh: 21µM*; SW480 rerep: 8%; MCF10A rerep: inconclusive; KB-3-1 tox: inconclusive; KB-V1 cytotox: inconclusive

What do the screens show for `CC(Sc1nnc(CN2CCCC2)n1Cc1ccccc1)C(=O)Nc1ccc(F)c(F)c1F` (stereo not given)?
SW480 rerep: -3%; MCF10A rerep: 25%; KB-3-1 tox: inactive; KB-V1 cytotox: 1µM*

Results for C=C(C)Cn1c(SCC(=O)Nc2ccccc2C)nc2sc3c(c2c1=O)CCCC3 ?
KB-3-1 tox: inactive; KB-V1 cytotox: inactive

How did O=C(NCC(c1cccs1)N1CCOCC1)c1ccc(Br)o1 (stereo not given) do in these assays?
SW480 rerep: 8.2µM*; MCF10A rerep: inconclusive; KB-3-1 tox: inconclusive; KB-V1 cytotox: inconclusive

How did COc1ccccc1C(O)c1nccn1Cc1ccccc1 (stereo not given) do in these assays?
KB-3-1 tox: inactive; KB-V1 cytotox: inactive

How did Cc1ccc(NC(=O)c2cc3c(s2)CCCC3)cc1S(=O)(=O)Nc1ccccc1Cl do in these assays?
ELG1 repair inh: 23µM*; SW480 rerep: inconclusive; MCF10A rerep: 17%; KB-3-1 tox: inconclusive; KB-V1 cytotox: inconclusive

What do the screens show for `COc1cccc(CNC(=O)C2CCCN(c3nn4cc(-c5ccc(C)cc5)nc4s3)C2)c1` (stereo not given)?
KB-3-1 tox: inactive; KB-V1 cytotox: inactive

How did COc1cccc(N2CCN(c3ncnc4c3[nH]c3ccccc34)CC2C)c1 (stereo not given) do in these assays?
ELG1 repair inh: 4.6µM*

What do the screens show for `O=C(Nc1ccccc1)c1cc(C2CCCCN2C(=O)c2ccc3c(c2)CCO3)on1` (stereo not given)?
KB-3-1 tox: inactive; KB-V1 cytotox: inactive

Results for COC(=O)c1ccc(C(=O)Nc2ccc3nc(-c4ccncc4)[nH]c3c2)cc1 ?
ELG1 repair inh: -14%; SW480 rerep: -3%; MCF10A rerep: 8%; KB-3-1 tox: inactive; KB-V1 cytotox: inactive

What do the screens show for `COc1ccc2c(c1)OC(O)(C(F)F)CC2=O` (stereo not given)?
ELG1 repair inh: 1%; SW480 rerep: -12%; MCF10A rerep: -3%; KB-3-1 tox: inactive; KB-V1 cytotox: inactive

What do the screens show for `COc1ccc(-c2ccccc2[C@H]2[C@@H]3C=CC[C@@H](C)[C@@H]3C(=O)N2Cc2ccccc2)cc1`?
ELG1 repair inh: inconclusive; SW480 rerep: inconclusive; MCF10A rerep: 23µM*; KB-3-1 tox: inactive; KB-V1 cytotox: inactive

Results for COc1ccc(CNCc2cc3c(C(C)(C)C)nn(-c4ccccc4)c3[nH]c2=O)cc1 ?
ELG1 repair inh: -14%; SW480 rerep: -3%; MCF10A rerep: 8%; KB-3-1 tox: inactive; KB-V1 cytotox: inconclusive

What do the screens show for `O=C1CCCCc2sc(Br)c([N+](=O)[O-])c2N1`?
ELG1 repair inh: inconclusive; SW480 rerep: 2.9µM*; MCF10A rerep: inconclusive; KB-3-1 tox: inactive; KB-V1 cytotox: inactive

How did COc1ccc(-[n+]2c(C)cc(/C=C3\Sc4ccccc4N3C)cc2C)cc1 do in these assays?
ELG1 repair inh: 18µM*; SW480 rerep: 18µM*; MCF10A rerep: inconclusive; KB-3-1 tox: inconclusive; KB-V1 cytotox: inconclusive

Results for Clc1ccc(OCCN2CCN(c3ncnc4sccc34)CC2)cc1 ?
ELG1 repair inh: inconclusive; SW480 rerep: 3%; MCF10A rerep: 8%; KB-3-1 tox: inconclusive; KB-V1 cytotox: 2.9µM*

How did COc1cc(CN2CCC(n3nccc3NC(=O)CCCc3ccccc3)CC2)ccc1F do in these assays?
ELG1 repair inh: inconclusive; SW480 rerep: -1%; MCF10A rerep: 0%; KB-3-1 tox: inactive; KB-V1 cytotox: inactive

What do the screens show for `COc1ccc(CCC(=O)NCCc2csc(-c3cccc(F)c3)n2)cc1`?
KB-3-1 tox: inactive; KB-V1 cytotox: inactive

How did Cc1cc(SCC(=O)NCc2ccc(Cl)cc2)nc(=O)[nH]1 do in these assays?
KB-3-1 tox: inactive; KB-V1 cytotox: inactive

What do the screens show for `Cc1ccnc2ccc(I)cc12`?
KB-3-1 tox: inactive; KB-V1 cytotox: inactive

Results for CCOc1ccc(S(=O)(=O)NCCC(=O)N(CC)CC(=O)Nc2c(F)cccc2F)cc1 ?
ELG1 repair inh: 9%; SW480 rerep: -72%; MCF10A rerep: 1%; KB-3-1 tox: inactive; KB-V1 cytotox: inactive

How did Oc1ccc(C(c2nnnn2CCc2ccccc2)N2CCN(c3nc4ccccc4s3)CC2)cc1 (stereo not given) do in these assays?
ELG1 repair inh: inconclusive; SW480 rerep: 2%; MCF10A rerep: 1%; KB-3-1 tox: inconclusive; KB-V1 cytotox: inactive

What do the screens show for `CCOC(=O)c1c(NC(=O)C2=C(C)NC(=S)NC2c2ccc(C)cc2)sc(C)c1C` (stereo not given)?
ELG1 repair inh: inconclusive; SW480 rerep: 2%; MCF10A rerep: inconclusive; KB-3-1 tox: inconclusive; KB-V1 cytotox: 21µM*

Results for Oc1cncc(Cc2ccccc2)c1 ?
ELG1 repair inh: 1%; SW480 rerep: 0%; MCF10A rerep: -3%; KB-3-1 tox: inactive; KB-V1 cytotox: inactive

What do the screens show for `Cc1cccc(C(=O)Nc2ccc(C(=O)/C=C/c3ccncc3)cc2)c1`?
ELG1 repair inh: inconclusive; SW480 rerep: inconclusive; MCF10A rerep: inconclusive; KB-3-1 tox: inconclusive; KB-V1 cytotox: inactive

What do the screens show for `Cc1ccc(/C=C(/C#N)C(=O)NC(C)c2ccccc2)o1` (stereo not given)?
ELG1 repair inh: -1%; SW480 rerep: 6%; MCF10A rerep: -4%; KB-3-1 tox: inactive; KB-V1 cytotox: 18µM*

How did CCCCN(CCCC)S(=O)(=O)c1ccc(N2CCCC2=O)c([N+](=O)[O-])c1 do in these assays?
SW480 rerep: 22%; MCF10A rerep: 19%; KB-3-1 tox: inactive; KB-V1 cytotox: inconclusive
